Data as given in PubChem BioAssay AID624296 (National Center for Advancing Translational Sciences (NCATS), 2012).
In all, about 350,000 compounds went through this assay and about 9,900 (2.8%) were called active. Not shown: some 15% with an inconclusive outcome. The sample as a whole holds a higher share of actives than the screen did. Unmarked numbers belong to inactive results. Calls come from the whole dose curve; as a rule, active = well fitted activation curve with a large enough effect; inconclusive = small, poorly fitted or top-dose-only effect; inactive = no such curve, though single readings can be large or run the other way.

Assay: A quantitative high throughput screen for small molecules that induce DNA re-replication in MCF 10a normal breast cells. For activity, positive = re-replication: % of control where 0% means no effect. Note: nearly all actives have a fitted effect of over 50% in size.
Conditions: MCF 10A DNA re-replication, Hoechst nuclear intensity, 48 h; series mostly up to 46.1 µM; activity, positive = re-replication: at the top concentration
Potency is the fitted concentration of half-maximal effect.

| SMILES | activity, positive = re-replication [%] | Potency |
| --- | --- | --- |
| CC(NC(=O)c1ccccc1)C(=O)Nc1ccccc1 (configuration not stated) | -2.99 | – |
| O=C(CSc1nc2ccccc2[nH]1)Nc1nc(-c2ccccc2)c(-c2ccccc2)o1 | 0.359 | – |
| Cc1ccccc1NC(=O)Cn1c(=O)n(CC2CCCO2)c(=O)c2ccccc21 (configuration not stated) | -2.54 | – |
| CC(C)CC(=O)Nc1ccc(Cc2ccncc2)cc1 | 11.8 | – |
| O=C(COC(=O)c1ccc2c(c1)OCCO2)NCc1ccccc1 | -0.36 | – |
| O=C(OCc1ccccc1)c1ccc(O)cc1 | 0.461 | – |
| CCCC(=O)NC(=S)Nc1ccc(CN2CCOCC2)cc1 | – | 0.651 µM (active) |
| CN(CCc1ccccc1)C(=O)c1cccc(NC(=O)Cc2ccc([N+](=O)[O-])cc2)c1 | 12.4 | – |
| CN1CCN(c2ccc(NC(=O)c3cc(Cl)c4c(c3)OCCO4)cc2)CC1 | -2.46 | – |
| COc1cccc(C(=O)OCC(=O)c2[nH]c(C)c(C(C)=O)c2C)c1 | 15.1 | – |
| COc1ccc(C(=O)COC(=O)CN2C(=O)C3CC=CCC3C2=O)c(OC)c1 (configuration not stated) | 6.24 | – |
| CCOC(=O)C1(Cc2cccc(OC)c2)CCN(C(C)CC(C)(C)O)CC1 (configuration not stated) | 0.346 | – |
| CCOc1cccc2cc(C(=O)OCC(=O)Nc3c(C)cccc3CC)c(=O)oc12 | -4.55 | – |
| C[C@@H]1ON(C)[C@H]2C[C@H]3c4cc(N5CCN(C)CC5)ccc4CCN3C(=O)[C@@H]12 | 16.1 | – |
| O=C(Nc1cccc(S(=O)(=O)N2CCCCC2)c1)c1ccc2c(c1)OCO2 | -37.9 | – |
| O=C1CN(C(=O)COC(=O)/C=C/c2ccc(F)cc2)c2ccccc2N1 | -0.315 | – |
| CCCc1nc2c(c(=O)c3ccccc3n2C)c(=O)n1-c1cc(C)cc(C)c1 | -0.733 | – |
| COc1ccc(C(=O)Nc2ccc(C3(C#N)CCCC3)cc2)cc1OC | – | 20.6 µM (active) |
| Cc1ccc(C(=O)N/C(=C\c2cn(C)c3ccccc23)C(=O)N2CCN(C)CC2)cc1 | 0.634 | – |
| O=C(Nc1nnc(-c2ccccc2)o1)c1cc(-c2cccs2)nc2ccccc12 | – | 2.06 µM (active) |
| Cc1cccc(NC(=O)c2sc(-c3ccccc3)nc2-c2ccc([N+](=O)[O-])cc2)c1 | -1.51 | – |
| Cc1cn(C2CC(O)C(CO)O2)c(=O)n(CCCc2ccccc2)c1=O (configuration not stated) | -6.86 | – |
| COc1ccccc1NC(=O)C1CCCN1S(=O)(=O)c1ccc(Cl)cc1 (configuration not stated) | – | 18.4 µM (active) |
| Cc1cc(N2CCCC2)ccc1NC(=O)COc1ccc(Cl)cc1 | -0.481 | – |
| COc1cc(C(=O)NCC(=O)N2CC=C(c3ccccc3)CC2)cc(OC)c1OC | 7.06 | – |

| SMILES | activity, positive = re-replication [%] | Potency |
| --- | --- | --- |
| CC(C)(C)OC(=O)C[C@H]1C/C=C\C[C@@H](CC(=O)N[C@H](CO)Cc2ccccc2)C(=O)NC[C@@H](c2ccccc2)OC1=O | -0.905 | – |
| Cc1cc(N2C(=O)C(O)=C(C(=O)c3ccc(C)o3)C2c2ccc(OCc3ccccc3)cc2)no1 (configuration not stated) | – | 20.6 µM (active) |
| CC(=O)Nc1cccc(C(=O)Nc2nc(C)cs2)c1 | -2.89 | – |
| N#CCCN(C(=O)COC(=O)c1ccc2c(c1)OCCO2)c1ccccc1 | -3.14 | – |
| COc1cccc(C(=O)Nc2nc3ccc(S(C)(=O)=O)cc3s2)c1 | 1.21 | – |
| COC(=O)[C@]1(C)N[C@H](CN(C)C(=O)c2ccc(C(C)(C)C)cc2)[C@@H]2C(=O)N(C)C(=O)[C@@H]21 | 21 | – |
| Cc1cc(C(=O)OCC(=O)N2C(C)CCCC2C)c2ccccc2n1 (configuration not stated) | 3.65 | – |
| Cc1ccc2nc(-c3ccncc3)cc(C(=O)Nc3ccc(OC(F)F)cc3)c2c1 | – | 14.6 µM (active) |
| CC(C)OC(=O)CN1C(=O)C(=O)c2ccccc21 | – | 23.1 µM (active) |
| Cc1cccc(-c2oc3ccc(-c4ccc5c(c4)OCO5)cc3c2C#Cc2cncn2C)c1 | 5.28 | – |
| CCSc1nsc(NC(=O)Nc2cccc(C(C)=O)c2)n1 | – | 16.4 µM (active) |
| COc1ccc(CNC(=O)COC(=O)c2ccc(C)c(S(=O)(=O)N3CCOCC3)c2)cc1OC | -1.75 | – |
| CCCn1c(=O)c(-c2ccccc2)c(O)c2ccccc21 | 7.08 | – |
| Cn1nnnc1SCC(=O)Nc1sccc1C(N)=O | 0.751 | – |
| Cc1nc(N2CCOCC2)nc2c1CCCC2 | 6.16 | – |
| CCCCc1ccc(NC(=O)CN2C(=O)NC(Cc3ccccc3)C2=O)cc1 (configuration not stated) | -5.5 | – |
| O=C(/C=C\c1ccc2c(c1)OCO2)NC1(C(=O)Nc2ccc3c(c2)OCCO3)CCCCC1 | 9.05 | – |
| Cc1ccc(C(=O)O)c(NC=O)c1OCc1ccccc1 | 0.724 | – |
| O=S(=O)(NCCc1ccc(F)cc1)c1cccc2cccnc12 | -10.9 | – |
| CCNc1nc(NCC)nc(N/N=C/c2ccc(O)c(OC)c2)n1 | -0.389 | – |
| CS(=O)(=O)c1ccc(Cl)c(NC(=O)Nc2ccccc2)c1 | 2.54 | – |
| COc1ccccc1CCNC(=O)C(=O)NCCC1CCCCN1S(=O)(=O)c1cccs1 (configuration not stated) | -15.6 | – |
| Cc1cc(C)c(C#N)c(SCc2[nH]nc3c2C(c2ccccc2)C(C#N)=C(N)O3)n1 (configuration not stated) | -7.51 | – |
| CCCCNc1c(-c2cccc(Sc3ccc(OC)cc3)c2)nc2ccccn12 | – | 18.4 µM (active) |
| CCN1C[C@@H]2[C@@H]3C(=O)N(Cc4ccccc4)C(=O)[C@@H]3[C@](C)(C1=O)N2C(=O)c1ccc(C(C)(C)C)cc1 | -21.6 | – |

| SMILES | activity, positive = re-replication [%] | Potency |
| --- | --- | --- |
| CCOC(=O)C1=CN(Cc2ccc(Br)cc2)S(=O)(=O)NC1C (configuration not stated) | -1.7 | – |
| COc1ccc(Cl)cc1NC(=O)C1CC(=O)N(c2ccc(F)cc2)C1 (configuration not stated) | -12.6 | – |
| O=[N+]([O-])c1ccc(O)c(/C=N/Nc2ccccc2[N+](=O)[O-])c1 | 11.1 | – |
| Cn1c2ccccc2c(=O)c2c(O)cccc21 | 0.882 | – |
| NC(=O)c1ccccc1N(Cc1ccccc1)S(=O)(=O)c1ccccc1 | 8.11 | – |
| CCCc1nc2c(c(=O)c3ccccc3n2C)c(=O)n1C1CCCCCC1 | – | 14.6 µM (active) |
| CN(c1ccccc1)S(=O)(=O)c1cc(C(=O)N2CCN(c3ncccn3)CC2)ccc1Cl | – | 20.6 µM (active) |
| CCC1CCCCN1C(=S)NC(=O)c1ccco1 (configuration not stated) | 11.7 | – |
| O=c1ccc2c(-c3ccccc3S(=O)(=O)O)c3ccc(O)c(O)c3oc-2c1O | -16.3 | – |
| CN1CCN(S(=O)(=O)c2ccc(N3CCN(c4ccccc4O)CC3)c([N+](=O)[O-])c2)CC1 | 2.95 | – |
| Cc1onc(-c2c(F)cccc2Cl)c1C(=O)N(C)CC(=O)Nc1cccc(F)c1 | 7.52 | – |
| O=C(NN=Cc1ccccc1)c1ccccc1 | 2.48 | – |
| COc1ccc(/C=N/S(=O)(=O)c2ccccc2)cc1OC | 2.04 | – |
| O=C1CC(C(=O)O)NC(=S)N1 (configuration not stated) | -28.6 | – |
| CCN(CC)CCNC(=O)c1ccc(NC(=O)c2cc(-c3ccncc3)nc3ccccc23)cc1 | 8.64 | – |
| CC(C)C[C@H]1CN([C@@H](CC(C)C)CN2CCC[C@@H]2CN2C(=O)C(=O)NC[C@@H]2Cc2ccccc2)C(=O)C(=O)N1CCc1ccccc1 | 17.4 | – |
| Cc1ccc(C(=O)NCCNC(=O)c2cnccn2)cc1 | -3.55 | – |
| O=C(COC(=O)c1ccc(O)cc1O)c1ccc2c(c1)OCCO2 | -0.272 | – |
| Cc1ccc(NC(=O)C/C(N)=N/O)cc1Cl | 3.94 | – |
| CCc1nc(C)cn1S(=O)(=O)c1cc(OC)c(C)cc1C | 1.93 | – |
| CC(=O)c1cccc(-c2ccc(CN3C(CC(C)C)C(=O)N(Cc4cn(CC5CCCCC5)nn4)CCS3(=O)=O)cc2)c1 (configuration not stated) | 24.9 | – |
| CCCN(CC1CC1)C(=O)COC(=O)c1ccc(C)cc1O | 5.42 | – |
| O=C(NC1CCCCCC1)c1cccnc1Sc1ccc(Cl)cc1 | – | 18.4 µM (active) |
| CCOC(=O)N1CCN(C(=O)c2ccc(S(=O)(=O)Nc3cccc(C(F)(F)F)c3)cc2)CC1 | 31.5 | – |
| O=C(CNC(=O)c1n[nH]c2ccccc12)Nc1cc(Cl)ccc1Cl | 4.67 | – |

| SMILES | activity, positive = re-replication [%] | Potency |
| --- | --- | --- |
| C=CC(=O)OCCOCCOCCOCCOC(=O)C=C | – | 5.8 µM (active) |
| COc1ccc(S(=O)(=O)N(C)C[C@@H]2Oc3ccc(NC(=O)Nc4c(C)noc4C)cc3C(=O)N([C@H](C)CO)C[C@@H]2C)cc1 | 1.93 | – |
| Cc1ccc(OCC(=O)Nc2ccc(NC(=O)c3cccs3)cc2)c(C)c1 | – | 20.6 µM (active) |
| COC(=O)COc1cccc2c(=O)n(CC(=O)NCc3ccccc3)ccc12 | – | 2.59 µM (active) |
| Cn1c(CO)cnc1SCc1ccccc1 | 4.65 | – |
| COc1ccccc1C(=O)N(C1=NC(C)CS1)c1ccc(Cl)cc1 (configuration not stated) | -0.302 | – |
| O=C(Nc1ccc(Br)cn1)c1ccc([N+](=O)[O-])o1 | – | 4.11 µM (active) |
| Cc1ccc(N=C2NC(=O)/C(=C/C=C/c3ccco3)S2)cc1C | – | 7.31 µM (active) |
| CC(C)c1nccn1S(=O)(=O)c1cc([N+](=O)[O-])ccc1Cl | -7.05 | – |
| COC(=O)c1cc(Oc2ccc(S(=O)(=O)N3CCOCC3)cc2[N+](=O)[O-])cc(C(=O)OC)c1 | 2.23 | – |
| COc1cccc(C(=O)c2cc3ccc(O)cc3oc2=O)c1 | 11.9 | – |
| O=C(O)C1C2C=CC(O2)C1C(=O)Nc1ccccn1 (configuration not stated) | -41 | – |
| Cc1ccc(Cc2nc(-c3cccc(C)c3)no2)cc1 | 5.26 | – |
| COc1ccc(/C=C/C(=O)OCC(=O)NC2CCCCCC2)cc1OC | -3.09 | – |
| O=C(Nc1ccncc1)c1cc(-c2ccccn2)nc2ccc(Br)cc12 | -3.49 | – |
| CCN(CC)S(=O)(=O)c1ccc(Cl)c(NC(=O)c2ccncc2)c1 | 0.731 | – |
| CCOC(=O)c1ccccc1NC(=O)COC(=O)C(Cc1c[nH]c2ccccc12)NC(C)=O (configuration not stated) | 0.288 | – |
| Cc1ccsc1C(=O)NNC(=O)COc1ccc(Br)cc1 | 2.39 | – |
| COc1cc(/C=N/NC(=S)Nc2cccnc2)cc(OC)c1O | 7.2 | – |
| O=C(O)/C=C/c1ccc2c(c1)OCCO2 | 13.8 | – |
| CN(CC(=O)Nc1ccc(F)c(F)c1F)C(=O)C1CC(=O)N(C2CCCC2)C1 (configuration not stated) | -28.2 | – |
| CCOc1ccc(C(=O)NCC(=O)N2CCN(c3ccc(C(F)(F)F)cn3)CC2)cc1 | -2.51 | – |
